Key:
Assay in all cases: log2 ratio of Biotin-Ahx-Ub-VS probe labelling (compound/DMSO); higher = less target engagement, active = hit call of the paper (q ≤ 0.05, log2 ratio ≤ -1)
Conditions in all cases: treatment time: 3 h
[1] = compound: CCC1N(CCc2sccc12)C(=O)CCl
Procedure, shortened: (§1)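 HEK293T lysate (495 µg per sample, in Tris/CHAPS/IGEPAL buffer with protease inhibitors) was treated in triplicate with compound at 50 or 200 µM or with DMSO for 3 h. It was then treated with Biotin-Ahx-Ub-VS (0.5 µM final) for 1 h. Labelled DUBs were NeutrAvidin-enriched, digested with LysC and trypsin, and run by diaPASEF LC-MS/MS. Median-normalised label-free quantities gave average log2 ratios compound/DMSO by unpaired t-test, using proteins with ≥2 unique peptides.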

[2] = compound: CN1c2ccccc2C(CS1(=O)=O)NC(=O)CCl
Procedure, shortened: as §1

[3] = compound: Cl.ClCC(=O)N1CCc2ncncc2C1
Procedure, shortened: as §1

[4] = compound: Cl.Cn1ncc2C(CCCc12)NC(=O)CCl
Procedure, shortened: as §1

[5] = compound: ClCC(=O)NC1CCOc2ccccc12
Procedure, shortened: as §1

[6] = compound: ClCC(=O)NC1CCCc2ccccc12
Procedure, shortened: (§2)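 HEK293T lysate (495 µg per sample, in Tris/CHAPS/IGEPAL buffer with protease inhibitors) was treated in triplicate with compound over a concentration series or DMSO for 3 h, then with Biotin-Ahx-Ub-VS (0.5 µM final) for 1 h. Labelled DUBs were NeutrAvidin-enriched, digested with LysC and trypsin, and run by diaPASEF LC-MS/MS. Spectronaut label-free protein quantities were global-median-normalised. Values are average log2 ratios compound/DMSO from an unpaired t-test, using proteins with ≥2 unique peptides.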

[7] = compound: ClCC(=O)N[C@@H]1CCCc2ccccc12
Procedure, shortened: as §2

[8] = compound: ClCC(=O)N[C@H]1CCCc2ccccc12
Procedure, shortened: as §2

[9] = compound: CCC1N(CCc2cc(OC)c(Cl)cc12)C(=O)CCl
Procedure, shortened: as §1

[10] = compound: CCCC1N(CCc2cc(OC)c(OC)cc12)C(=O)CCl
Procedure, shortened: as §1

Measured: log2 ratio of Biotin-Ahx-Ub-VS probe labelling

UniProt Q9UGI0
Sequence of UniProt Q9UGI0 (Q9UGI0 whole entry): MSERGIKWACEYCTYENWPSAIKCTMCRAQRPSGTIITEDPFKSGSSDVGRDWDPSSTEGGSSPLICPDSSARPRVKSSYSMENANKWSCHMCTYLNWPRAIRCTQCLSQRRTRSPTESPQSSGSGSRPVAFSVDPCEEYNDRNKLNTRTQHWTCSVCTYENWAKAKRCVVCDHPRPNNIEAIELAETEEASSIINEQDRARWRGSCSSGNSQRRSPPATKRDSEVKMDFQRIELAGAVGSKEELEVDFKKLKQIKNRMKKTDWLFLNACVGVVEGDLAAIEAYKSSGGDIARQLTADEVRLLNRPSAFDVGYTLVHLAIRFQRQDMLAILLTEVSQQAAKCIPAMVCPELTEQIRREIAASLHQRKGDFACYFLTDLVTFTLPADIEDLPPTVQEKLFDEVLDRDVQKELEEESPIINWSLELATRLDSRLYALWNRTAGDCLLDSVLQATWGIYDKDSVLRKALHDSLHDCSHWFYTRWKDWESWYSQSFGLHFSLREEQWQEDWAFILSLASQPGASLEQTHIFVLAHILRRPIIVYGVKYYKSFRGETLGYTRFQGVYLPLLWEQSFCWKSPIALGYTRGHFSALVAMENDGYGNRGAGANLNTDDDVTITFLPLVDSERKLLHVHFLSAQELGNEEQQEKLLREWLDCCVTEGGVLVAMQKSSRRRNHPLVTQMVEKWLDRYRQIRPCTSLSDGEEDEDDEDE
inactive: [1]; compound concentration: 50uM -0.292 | [1]; compound concentration: 200uM -0.203 | [2]; compound concentration: 50uM -0.406 | [2]; compound concentration: 200uM 0.104 | [3]; compound concentration: 50uM -0.538 | [3]; compound concentration: 200uM -0.31 | [4]; compound concentration: 50uM -0.202 | [4]; compound concentration: 200uM 0.279 | [5]; compound concentration: 50uM 0.0945 | [5]; compound concentration: 200uM -0.4 | [6]; compound concentration: 0.78uM -0.0262 | [6]; compound concentration: 1.56uM 0.0502 | [6]; compound concentration: 3.13uM -0.0706 | [6]; compound concentration: 6.25uM 0.0502 | [6]; compound concentration: 12.5uM 0.00734 | [6]; compound concentration: 25uM -0.073 | [6]; compound concentration: 50uM -0.0421 | [6]; compound concentration: 100uM -0.161 | [6]; compound concentration: 200uM -0.304 | [7]; compound concentration: 0.78uM 0.0537 | [7]; compound concentration: 1.56uM -0.0707 | [7]; compound concentration: 3.13uM 0.111 | [7]; compound concentration: 6.25uM -0.134 | [7]; compound concentration: 12.5uM -0.0472 | [7]; compound concentration: 25uM -0.0247 | [7]; compound concentration: 50uM -0.136 | [7]; compound concentration: 100uM -0.218 | [7]; compound concentration: 200uM -0.262 | [8]; compound concentration: 0.78uM -0.114 | [8]; compound concentration: 1.56uM 0.117 | [8]; compound concentration: 3.13uM -0.00437 | [8]; compound concentration: 6.25uM -0.00155 | [8]; compound concentration: 12.5uM -0.143 | [8]; compound concentration: 25uM -0.115 | [8]; compound concentration: 50uM 0.0192 | [8]; compound concentration: 100uM -0.022 | [8]; compound concentration: 200uM -0.133 | [9]; compound concentration: 50uM -0.0637 | [9]; compound concentration: 200uM -0.0883 | [10]; compound concentration: 50uM -0.0341 | [10]; compound concentration: 200uM -0.418

MINDY4 (UniProt Q4G0A6)
Sequence of UniProt Q4G0A6 (Q4G0A6 whole entry): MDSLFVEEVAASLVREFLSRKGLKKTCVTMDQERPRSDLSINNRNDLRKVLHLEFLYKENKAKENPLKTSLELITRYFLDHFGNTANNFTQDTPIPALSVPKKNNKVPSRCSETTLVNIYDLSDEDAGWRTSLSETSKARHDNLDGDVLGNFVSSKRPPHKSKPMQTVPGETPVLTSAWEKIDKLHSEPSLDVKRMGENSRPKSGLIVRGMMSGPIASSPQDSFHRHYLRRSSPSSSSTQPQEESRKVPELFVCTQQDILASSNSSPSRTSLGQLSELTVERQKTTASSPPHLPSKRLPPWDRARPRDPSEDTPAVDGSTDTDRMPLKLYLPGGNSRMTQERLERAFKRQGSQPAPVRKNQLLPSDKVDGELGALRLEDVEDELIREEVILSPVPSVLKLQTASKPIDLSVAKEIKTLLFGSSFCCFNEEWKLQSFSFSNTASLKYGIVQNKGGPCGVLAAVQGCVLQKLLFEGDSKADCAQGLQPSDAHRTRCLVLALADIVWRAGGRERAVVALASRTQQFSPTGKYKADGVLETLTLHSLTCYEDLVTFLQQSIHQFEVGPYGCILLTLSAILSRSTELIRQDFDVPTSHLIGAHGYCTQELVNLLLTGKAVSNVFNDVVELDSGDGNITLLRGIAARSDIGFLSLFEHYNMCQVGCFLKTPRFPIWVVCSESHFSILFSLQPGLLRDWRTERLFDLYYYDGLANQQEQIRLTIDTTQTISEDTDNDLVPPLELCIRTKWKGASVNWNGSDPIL
active: [2]; compound concentration: 50uM -4.18 | [6]; compound concentration: 0.78uM -2.83 | [6]; compound concentration: 1.56uM -3.43 | [6]; compound concentration: 3.13uM -2.24 | [6]; compound concentration: 6.25uM -2.62 | [6]; compound concentration: 12.5uM -1.89 | [6]; compound concentration: 25uM -2.3 | [6]; compound concentration: 50uM -2.78 | [6]; compound concentration: 100uM -2.85 | [6]; compound concentration: 200uM -2.45 | [7]; compound concentration: 1.56uM -1.89 | [7]; compound concentration: 3.13uM -2.16 | [7]; compound concentration: 6.25uM -1.61 | [7]; compound concentration: 25uM -2.02 | [7]; compound concentration: 50uM -1.96 | [7]; compound concentration: 100uM -1.48 | [7]; compound concentration: 200uM -1.33 | [8]; compound concentration: 0.78uM -2.37 | [8]; compound concentration: 1.56uM -1.3 | [8]; compound concentration: 3.13uM -1.21 | [8]; compound concentration: 6.25uM -3.95 | [8]; compound concentration: 12.5uM -1.25 | [8]; compound concentration: 25uM -1.1 | [8]; compound concentration: 50uM -1.99 | [8]; compound concentration: 100uM -1.91 | [8]; compound concentration: 200uM -2.54
inactive: [1]; compound concentration: 50uM -0.62 | [1]; compound concentration: 200uM 0.797 | [2]; compound concentration: 200uM 0.688 | [3]; compound concentration: 50uM 0.73 | [3]; compound concentration: 200uM -0.108 | [4]; compound concentration: 50uM 0.308 | [4]; compound concentration: 200uM 0.136 | [5]; compound concentration: 50uM 0.825 | [5]; compound concentration: 200uM 0.522 | [7]; compound concentration: 0.78uM -0.837 | [7]; compound concentration: 12.5uM -0.893 | [9]; compound concentration: 50uM 0.0614 | [9]; compound concentration: 200uM -0.042 | [10]; compound concentration: 50uM 0.725 | [10]; compound concentration: 200uM -0.113

USP47 (UniProt Q96K76)
Sequence of UniProt Q96K76 (Q96K76 whole entry): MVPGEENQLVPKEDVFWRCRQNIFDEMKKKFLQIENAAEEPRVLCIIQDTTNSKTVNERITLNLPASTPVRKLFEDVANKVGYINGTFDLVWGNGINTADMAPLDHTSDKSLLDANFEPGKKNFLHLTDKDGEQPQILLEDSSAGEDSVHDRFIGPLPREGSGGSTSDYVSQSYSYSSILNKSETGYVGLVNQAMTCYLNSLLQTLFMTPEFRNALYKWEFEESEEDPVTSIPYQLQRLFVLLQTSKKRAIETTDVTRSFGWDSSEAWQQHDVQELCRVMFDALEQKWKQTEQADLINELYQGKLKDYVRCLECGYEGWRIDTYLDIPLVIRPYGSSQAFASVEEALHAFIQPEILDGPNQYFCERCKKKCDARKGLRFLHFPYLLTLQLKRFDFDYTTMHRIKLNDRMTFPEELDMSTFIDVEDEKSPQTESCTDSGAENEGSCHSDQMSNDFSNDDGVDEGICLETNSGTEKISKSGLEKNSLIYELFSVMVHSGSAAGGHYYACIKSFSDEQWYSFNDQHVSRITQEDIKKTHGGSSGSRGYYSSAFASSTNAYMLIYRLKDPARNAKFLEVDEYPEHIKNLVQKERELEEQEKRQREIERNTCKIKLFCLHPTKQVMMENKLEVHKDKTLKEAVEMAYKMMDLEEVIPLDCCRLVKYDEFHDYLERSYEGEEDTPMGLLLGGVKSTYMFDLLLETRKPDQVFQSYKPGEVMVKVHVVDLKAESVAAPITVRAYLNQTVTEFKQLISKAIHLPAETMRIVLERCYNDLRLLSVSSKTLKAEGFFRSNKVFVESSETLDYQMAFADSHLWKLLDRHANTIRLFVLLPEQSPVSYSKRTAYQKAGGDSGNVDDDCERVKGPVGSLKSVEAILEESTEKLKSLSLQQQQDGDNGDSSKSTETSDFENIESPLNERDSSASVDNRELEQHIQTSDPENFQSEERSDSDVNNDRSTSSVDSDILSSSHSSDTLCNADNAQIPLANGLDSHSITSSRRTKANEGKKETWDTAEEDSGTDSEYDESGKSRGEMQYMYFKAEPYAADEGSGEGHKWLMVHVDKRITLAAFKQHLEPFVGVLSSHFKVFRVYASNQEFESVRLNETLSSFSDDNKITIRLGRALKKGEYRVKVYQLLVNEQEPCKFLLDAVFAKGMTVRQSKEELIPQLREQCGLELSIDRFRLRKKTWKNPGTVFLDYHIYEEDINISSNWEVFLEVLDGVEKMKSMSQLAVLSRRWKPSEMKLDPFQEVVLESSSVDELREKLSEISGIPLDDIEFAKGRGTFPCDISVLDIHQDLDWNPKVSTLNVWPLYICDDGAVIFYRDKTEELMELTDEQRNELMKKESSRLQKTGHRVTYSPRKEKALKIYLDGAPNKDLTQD
inactive: [6]; compound concentration: 0.78uM -0.835 | [6]; compound concentration: 1.56uM -0.97 | [7]; compound concentration: 1.56uM -0.399 | [7]; compound concentration: 3.13uM -0.592 | [7]; compound concentration: 6.25uM -0.585 | [7]; compound concentration: 12.5uM -0.654 | [7]; compound concentration: 25uM -0.26 | [7]; compound concentration: 50uM -0.749 | [7]; compound concentration: 100uM -0.609 | [7]; compound concentration: 200uM 0.134 | [8]; compound concentration: 0.78uM -0.545 | [8]; compound concentration: 1.56uM -0.834 | [8]; compound concentration: 3.13uM -0.514 | [8]; compound concentration: 12.5uM -0.725 | [8]; compound concentration: 25uM -0.536 | [8]; compound concentration: 50uM -0.911 | [8]; compound concentration: 200uM -0.929
active: [6]; compound concentration: 3.13uM -1.96 | [6]; compound concentration: 6.25uM -1.31 | [6]; compound concentration: 12.5uM -2.62 | [6]; compound concentration: 25uM -2.65 | [6]; compound concentration: 50uM -1.54 | [6]; compound concentration: 100uM -1.65 | [6]; compound concentration: 200uM -1.87 | [7]; compound concentration: 0.78uM -1.55 | [8]; compound concentration: 6.25uM -1.57 | [8]; compound concentration: 100uM -1.22

— the supplement of paper PMC11732987, “Enantioselective OTUD7B fragment discovery through chemoproteomics screening and high-throughput optimisation” (Communications Chemistry, 2025)
